# Screen size: about 63,000 compounds; about 1,100 (1.7%) were called active.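 Rule for the calls: active = compounds whose percent cytotoxicity in the single-dose primary screen, scaled between solvent and toxic-drug controls, exceeds 50; inactive = the rest.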 The full list was thinned out, with actives kept by preference. Potency and affinity values are given separately.
# Experiment: viability loss of HPDE-C7K cells – cell-based, fluorescence, HTS, primary screen (AID 431);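 note: 0% = DMSO solvent wells and 100% = doxorubicin-treated wells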
# Conditions: HPDE-C7K KRASV12 cells, Alamar Blue viability, 48 h; at 10 µM; stronger effect = higher value
row,Compound,cytotoxicity
1,CCOC(=O)CC(=O)Nc1nnc(C(C)C)s1,-20.6% (inactive)
2,Cc1ccc(-c2nnn(CC(=O)N(Cc3cccs3)C(C(=O)NC3CCCC3)c3ccco3)n2)o1 (centres undefined),66.5% (active)
3,C/C(N)=C(/C#N)C(=O)CSc1nc2cc(Cl)ccc2s1,12% (inactive)
4,COc1cc(C(=O)OC(C)CN2CCN(C)CC2)cc(OC)c1OC (centres undefined),-37.3% (inactive)
5,COc1ccc2c(C)nc(Nc3nc(C)cc(=O)[nH]3)nc2c1,87.3% (active)
6,CCOC(=O)C1=C(C)NC(=O)NC1c1cn(-c2ccccc2)nc1-c1cccs1 (centres undefined),23.8% (inactive)
7,COc1ccc(C2C3=C(CC(c4ccco4)CC3=O)Nc3ccccc3N2C(C)=O)cc1 (centres undefined),-5.9% (inactive)
8,O=C(CCCCCn1c(SCc2ccncc2)nc2ccccc2c1=O)NCc1ccco1,9.3% (inactive)
9,COC(=O)c1cc2ccsc2n1Cc1nc(-c2ccc(OC)cc2)oc1C,11.1% (inactive)
10,CCc1ccc(-n2c(O)cnc2Nc2nc(C)cc(C)n2)cc1,-3% (inactive)
11,Cc1cccc(-c2c3c(=O)n(C)c(=O)n(C)c3cn2C(C)C)c1,-5.2% (inactive)
12,Cc1[nH]nc(-c2ccc(O)cc2O)c1-c1ccc(Cl)cc1,53.9% (active)
13,CCC(C)n1nccc1NC(=O)C(C)OC(=O)c1cc2ccccc2[nH]1 (centres undefined),7% (inactive)
14,Cc1ccccc1NC(=O)N1C2CCCC1CC(NC(=O)C(C)(C)C)C2 (centres undefined),-3.9% (inactive)
15,O=c1[nH]c(Cc2ccccc2)nc2c1oc1ccccc12,10.4% (inactive)
16,Cc1cccn2c(=O)c3cc(C(=O)N4CCN(C(=O)c5ccco5)CC4)n(C)c3nc12,-8.8% (inactive)
17,O=C(Nc1ccc2nc(-c3ccccc3)oc2c1)c1ccco1,71.7% (active)
18,CCSc1nnc(NC(=O)C(Cc2ccccc2)n2cccc2)s1 (centres undefined),-0.8% (inactive)
19,O=C1c2[nH]nc(-c3ccccc3O)c2C(c2ccccc2)N1Cc1ccco1 (centres undefined),32.3% (inactive)
20,COc1ccc2nc(NCc3ccccc3)[nH]c2c1,39.9% (inactive)
21,Cc1ccc2c(c1)c1c3n2CC(=C2C(=O)OC(C)(C)OC2=O)NC3CCC1 (centres undefined),33.1% (inactive)
22,Fc1cccc(F)c1CN1CCN(c2ncccn2)CC1,-1.5% (inactive)
23,N#Cc1cc(C(=O)c2cc(Br)ccc2O)cn(C2CC2)c1=O,10.6% (inactive)
24,CN(C)Cc1c(O)ccc2occ(C(=O)c3ccccc3)c12,6.6% (inactive)
25,CCN(CC)c1ccc(NC(=O)c2ccc(NC(=O)C3CCCO3)cc2)c(C)c1 (centres undefined),-1.3% (inactive)
26,Cc1occc1-c1nc(-c2ccncc2)no1,-13.6% (inactive)
27,c1ccc2c(c1)ncn2Cc1nnc2sc(-c3ccncc3)nn12,0.8% (inactive)
28,CCn1c(N)c(C(=O)NCc2ccco2)sc1=S,-5.3% (inactive)
29,Cc1ccc2c(c1)c1ncnc(N3CCN(c4ccccc4)CC3)c1n2C,9.4% (inactive)

# — PubChem BioAssay AID431 (Sanford-Burnham Center for Chemical Genomics, 2006)
